# Measured values as given in PubChem BioAssay (EPA / NIEHS).
# Results filed as inconclusive are left out. Activity calls are given as the source filed them. How the source made its calls: active means hit-call score of the fitted dose curve at least 0.9, where 1 is the maximum; inconclusive means response in the unintended direction; inactive means score below 0.9.
# Columns and labels:
# [1] = system: rabbit Platelet Activating Factor Receptor (PAF), gene 100354046; experiment: NVS_GPCR_rabPAF: NovaScreen (NVS) G Protein-Coupled Receptor Assay for rabbit Platelet Activating Factor Receptor (PAF) (AID 2283287)
# Summary of the method: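 Rabbit platelet membrane preparation; radioligand displacement read by filter-based scintillation counting 1 h after dosing, loss of signal versus DMSO. Primary screen in duplicate at 25 uM, actives followed up in concentration series.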
# [2] = target: rat Adrenergic, Alpha 1, Non-selective Receptor (Adra1), Adra1a (gene 29412) (UniProt P43140); experiment: NVS_GPCR_rAdra1_NonSelective: NovaScreen (NVS) G Protein-Coupled Receptor Assay for rat Adrenergic, Alpha 1, Non-selective Receptor (Adra1) (AID 2283289)
# Sequence of rat Adrenergic, Alpha 1, Non-selective Receptor (Adra1), Adra1a (gene 29412) (P43140 whole entry, looked up): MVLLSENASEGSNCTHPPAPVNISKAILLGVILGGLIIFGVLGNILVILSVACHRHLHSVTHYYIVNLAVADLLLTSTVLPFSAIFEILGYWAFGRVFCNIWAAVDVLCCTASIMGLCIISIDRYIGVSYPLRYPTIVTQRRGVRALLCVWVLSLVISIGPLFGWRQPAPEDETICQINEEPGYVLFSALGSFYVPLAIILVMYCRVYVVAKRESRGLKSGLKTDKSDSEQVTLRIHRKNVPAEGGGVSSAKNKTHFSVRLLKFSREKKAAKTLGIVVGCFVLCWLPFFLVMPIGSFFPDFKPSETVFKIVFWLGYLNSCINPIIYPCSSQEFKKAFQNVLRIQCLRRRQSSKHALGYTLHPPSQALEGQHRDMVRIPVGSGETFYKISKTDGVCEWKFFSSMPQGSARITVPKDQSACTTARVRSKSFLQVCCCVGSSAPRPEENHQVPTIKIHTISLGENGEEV
# Summary of the method: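 Chemicals first screened in duplicate at 25 uM, then actives tested in concentration series up to 50 uM. Binding measured as displacement of radioligand from rat forebrain membrane receptors, 1 h, filtration with scintillation readout; DMSO baseline.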
# [3] = target: mouse Cholecystokinin, CCK2 Receptor (CCKB), Cckbr (gene 12426) (UniProt P56481); experiment: NVS_GPCR_mCKKBCentral: NovaScreen (NVS) G Protein-Coupled Receptor Assay for mouse Cholecystokinin, CCK2 Receptor (CCKB) (AID 2283293)
# Sequence of mouse Cholecystokinin, CCK2 Receptor (CCKB), Cckbr (gene 12426) (P56481 whole entry, looked up): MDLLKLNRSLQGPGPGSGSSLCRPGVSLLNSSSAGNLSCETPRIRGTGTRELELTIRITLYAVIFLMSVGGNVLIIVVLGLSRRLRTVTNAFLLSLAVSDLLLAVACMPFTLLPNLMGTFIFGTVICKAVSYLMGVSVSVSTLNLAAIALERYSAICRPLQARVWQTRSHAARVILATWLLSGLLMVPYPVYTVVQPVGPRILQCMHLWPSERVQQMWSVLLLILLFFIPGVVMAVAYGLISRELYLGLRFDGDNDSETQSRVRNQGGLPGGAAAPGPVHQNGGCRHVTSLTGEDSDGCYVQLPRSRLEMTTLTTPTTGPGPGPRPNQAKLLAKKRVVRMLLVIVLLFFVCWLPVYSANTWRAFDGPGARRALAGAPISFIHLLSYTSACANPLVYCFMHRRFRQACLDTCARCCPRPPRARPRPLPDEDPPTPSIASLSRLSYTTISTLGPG
# Summary of the method: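 Mouse forebrain membrane preparation incubated 2 h with chemical and radioligand; bound radioactivity counted after filtration. Single-concentration duplicate screen at 25 uM, then concentration series to 50 uM max for hits, DMSO as baseline.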
# [4] = target: guinea pig Serotonin, 5-Hydroxytryptamine Receptor 4 (5HT4), HTR4 (gene 100135548) (UniProt O70528); experiment: NVS_GPCR_g5HT4: NovaScreen (NVS) G Protein-Coupled Receptor Assay for guinea pig Serotonin, 5-Hydroxytryptamine Receptor 4 (5HT4) (AID 2283294)
# Sequence of guinea pig Serotonin, 5-Hydroxytryptamine Receptor 4 (5HT4), HTR4 (gene 100135548) (O70528 whole entry, looked up): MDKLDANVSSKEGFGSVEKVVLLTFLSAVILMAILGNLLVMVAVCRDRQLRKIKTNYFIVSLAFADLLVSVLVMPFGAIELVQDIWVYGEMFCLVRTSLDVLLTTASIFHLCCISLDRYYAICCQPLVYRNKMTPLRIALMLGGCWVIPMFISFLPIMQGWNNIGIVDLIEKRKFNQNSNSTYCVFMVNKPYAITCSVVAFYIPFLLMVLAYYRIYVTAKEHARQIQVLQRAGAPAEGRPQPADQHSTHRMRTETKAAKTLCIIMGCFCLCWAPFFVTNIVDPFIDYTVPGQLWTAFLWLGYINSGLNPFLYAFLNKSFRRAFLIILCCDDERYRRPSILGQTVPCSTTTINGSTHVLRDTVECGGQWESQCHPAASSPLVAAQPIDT
# Summary of the method: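 Compounds first screened in duplicate at 25 uM, actives followed up in concentration series. Binding measured as displacement of specific radioligand from guinea pig striatal membranes, 1 h, filter-based scintillation read-out versus DMSO baseline.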
# [5] = target: rat Serotonin, 5-Hydroxytryptamine Receptor (5HT), Non-Selective Binding, Htr1a (gene 24473) (UniProt P19327); experiment: NVS_GPCR_r5HT_NonSelective: NovaScreen (NVS) G Protein-Coupled Receptor Assay for rat Serotonin, 5-Hydroxytryptamine Receptor (5HT), Non-Selective Binding (AID 2283295)
# Sequence of rat Serotonin, 5-Hydroxytryptamine Receptor (5HT), Non-Selective Binding, Htr1a (gene 24473) (P19327 whole entry, looked up): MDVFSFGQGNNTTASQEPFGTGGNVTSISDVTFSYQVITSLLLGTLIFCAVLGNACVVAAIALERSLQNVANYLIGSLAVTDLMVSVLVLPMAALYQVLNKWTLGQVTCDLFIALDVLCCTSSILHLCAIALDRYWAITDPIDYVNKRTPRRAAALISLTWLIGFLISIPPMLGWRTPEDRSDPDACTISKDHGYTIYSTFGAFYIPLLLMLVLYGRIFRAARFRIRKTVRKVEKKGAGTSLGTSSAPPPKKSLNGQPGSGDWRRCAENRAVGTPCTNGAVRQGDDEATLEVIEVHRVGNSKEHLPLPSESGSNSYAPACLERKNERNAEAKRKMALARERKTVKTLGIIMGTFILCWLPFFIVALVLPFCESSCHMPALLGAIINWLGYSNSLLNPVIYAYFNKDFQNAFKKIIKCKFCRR
# Summary of the method: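 Rat cortex membrane preparation incubated 1 h with radioligand and test chemical; bound radioactivity counted after filtration. Screening began in duplicate at 25 uM with concentration-series follow-up; fitting relative to DMSO.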
# [6] = target: rat Adrenergic, Alpha 1A Receptor (Adra1A), Adra1a (gene 29412) (UniProt P43140); experiment: NVS_GPCR_rAdra1A: NovaScreen (NVS) G Protein-Coupled Receptor Assay for rat Adrenergic, Alpha 1A Receptor (Adra1A) (AID 2283296)
# Sequence of rat Adrenergic, Alpha 1A Receptor (Adra1A), Adra1a (gene 29412) (P43140 whole entry, looked up): as the sequence (P43140 whole entry, looked up) above
# Procedure: NVS_GPCR_rAdra1A is a biochemical, single-readout assay that uses extracted gene-proteins from Rat cortical membranes (pretreated with chlorethyl clonidine-CEC) in a tissue-based cell-free assay. Measurements were taken 1 hour after chemical dosing in a 48-well plate.NVS_GPCR_rAdra1A is one of one assay component(s) measured or calculated from the NVS_GPCR_rAdra1A assay. It is designed to make measurements of radioligand binding, a form of binding reporter, as detected with scintillation counting signals by Filter-based radiodetection technology.Data from the assay component NVS_GPCR_rAdra1A was analyzed into 1 assay endpoint. This assay endpoint, NVS_GPCR_rAdra1A, was analyzed in the positive analysis fitting direction relative to DMSO as the negative control and baseline of activity. Using a type of binding reporter, loss-of-signal activity can be used to understand changes in the binding as they relate to the gene Adra1a. Furthermore, this assay endpoint can be referred to as a primary readout, because the performed assay has only produced 1 assay endpoint. To generalize the intended target to other relatable targets, this assay endpoint is annotated to the gpcr intended target family, where the subfamily is rhodopsin-like receptor.
# Binding assays used specific radioligands (tritiated, iodinated) with non-radioactive competitive displacement ligands in agonist or antagonist protocols (as indicated) and various reference compounds and inhibitors to titrate specific binding to receptors and transporters. Most enzyme assays (CYPs, kinases, phosphatases, proteases, HDACs) used recombinant protein and specific substrates (fluorescence mostly, some colorimetric and radioactive) and inhibitors, followed by a biochemical separation of substrate and product. All assays for the biochemical HTS were initially run in duplicate at a single concentration (10 uM for CYP450 assays and 25 uM for all others). […] Each assay was run with positive and negative controls, and concurrent controls on every plate. The follow-up (secondary) screen tested active chemical-pairs in concentration series, as well as a few additional assays not tested in the primary screen, some selected negative inactives, and several cases re-run in the concentration series for confirmatory purposes.
# [7] = target: mouse Cholecystokinin, CCK1 Receptor (CCKA), Cckar (gene 12425) (UniProt O08786); experiment: NVS_GPCR_mCCKAPeripheral: NovaScreen (NVS) G Protein-Coupled Receptor Assay for mouse Cholecystokinin, CCK1 Receptor (CCKA) (AID 2283285)
# Sequence of mouse Cholecystokinin, CCK1 Receptor (CCKA), Cckar (gene 12425) (O08786 whole entry, looked up): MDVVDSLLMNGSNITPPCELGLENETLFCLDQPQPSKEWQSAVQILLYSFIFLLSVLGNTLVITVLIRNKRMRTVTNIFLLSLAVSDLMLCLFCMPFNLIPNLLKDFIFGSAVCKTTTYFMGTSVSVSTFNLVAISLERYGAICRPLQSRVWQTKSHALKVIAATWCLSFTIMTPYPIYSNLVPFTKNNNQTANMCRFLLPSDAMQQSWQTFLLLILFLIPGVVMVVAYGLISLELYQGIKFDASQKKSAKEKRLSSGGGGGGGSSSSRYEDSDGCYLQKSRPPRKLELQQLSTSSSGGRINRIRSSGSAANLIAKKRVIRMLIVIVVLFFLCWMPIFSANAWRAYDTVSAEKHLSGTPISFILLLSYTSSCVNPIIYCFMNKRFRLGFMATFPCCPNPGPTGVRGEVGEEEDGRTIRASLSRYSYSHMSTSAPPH
# Procedure: NVS_GPCR_mCCKAPeripheral is a biochemical, single-readout assay that uses extracted gene-proteins from Mouse pancreatic membranes in a tissue-based cell-free assay. Measurements were taken 2 hours after chemical dosing in a 96-well plate.NVS_GPCR_mCCKAPeripheral is one of one assay component(s) measured or calculated from the NVS_GPCR_mCCKAPeripheral assay. It is designed to make measurements of radioligand binding, a form of binding reporter, as detected with scintillation counting signals by Filter-based radiodetection technology.Data from the assay component NVS_GPCR_mCCKAPeripheral was analyzed into 1 assay endpoint. This assay endpoint, NVS_GPCR_mCCKAPeripheral, was analyzed in the positive analysis fitting direction relative to DMSO as the negative control and baseline of activity. Using a type of binding reporter, loss-of-signal activity can be used to understand changes in the binding as they relate to the gene Cckar. Furthermore, this assay endpoint can be referred to as a primary readout, because the performed assay has only produced 1 assay endpoint. To generalize the intended target to other relatable targets, this assay endpoint is annotated to the gpcr intended target family, where the subfamily is rhodopsin-like receptor.
# Binding assays used specific radioligands (tritiated, iodinated) with non-radioactive competitive displacement ligands in agonist or antagonist protocols (as indicated) and various reference compounds and inhibitors to titrate specific binding to receptors and transporters. Most enzyme assays (CYPs, kinases, phosphatases, proteases, HDACs) used recombinant protein and specific substrates (fluorescence mostly, some colorimetric and radioactive) and inhibitors, followed by a biochemical separation of substrate and product. All assays for the biochemical HTS were initially run in duplicate at a single concentration (10 uM for CYP450 assays and 25 uM for all others). Assay-chemical combinations meeting a pre-defined threshold (e.g., 30% inhibition and other criteria defined below) were then run in singleton concentration-response format with maximum concentration of 20 uM for CYPs and 50 uM for all others. Each assay was run with positive and negative controls, and concurrent controls on every plate. The follow-up (secondary) screen tested active chemical-pairs in concentration series, as well as a few additional assays not tested in the primary screen, some selected negative inactives, and several cases re-run in the concentration series for confirmatory purposes.
# [8] = target: guinea pig Bradykinin Receptor B2 (BK2), BDKRB2 (gene 100135486) (UniProt O70526); experiment: NVS_GPCR_gBK2: NovaScreen (NVS) G Protein-Coupled Receptor Assay for guinea pig Bradykinin Receptor B2 (BK2) (AID 2283292)
# Sequence of guinea pig Bradykinin Receptor B2 (BK2), BDKRB2 (gene 100135486) (O70526 whole entry, looked up): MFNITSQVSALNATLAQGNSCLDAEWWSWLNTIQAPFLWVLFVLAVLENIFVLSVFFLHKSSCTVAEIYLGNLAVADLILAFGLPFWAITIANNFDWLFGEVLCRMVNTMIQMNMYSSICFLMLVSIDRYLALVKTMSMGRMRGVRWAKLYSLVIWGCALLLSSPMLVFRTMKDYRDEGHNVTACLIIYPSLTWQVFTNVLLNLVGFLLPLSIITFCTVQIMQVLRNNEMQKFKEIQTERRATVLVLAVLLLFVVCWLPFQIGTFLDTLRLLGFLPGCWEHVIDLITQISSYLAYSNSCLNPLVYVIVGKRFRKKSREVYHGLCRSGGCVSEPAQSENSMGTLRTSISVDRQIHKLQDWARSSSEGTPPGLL
# Procedure: NVS_GPCR_gBK2 is a biochemical, single-readout assay that uses extracted gene-proteins from Guinea pig ileum membranes in a tissue-based cell-free assay. Measurements were taken 1 hour after chemical dosing in a 48-well plate.NVS_GPCR_gBK2 is one of one assay component(s) measured or calculated from the NVS_GPCR_gBK2 assay. It is designed to make measurements of radioligand binding, a form of binding reporter, as detected with scintillation counting signals by Filter-based radiodetection technology.Data from the assay component NVS_GPCR_gBK2 was analyzed into 1 assay endpoint. This assay endpoint, NVS_GPCR_gBK2, was analyzed in the positive analysis fitting direction relative to DMSO as the negative control and baseline of activity. Using a type of binding reporter, loss-of-signal activity can be used to understand changes in the binding as they relate to the gene Bdkrb2. Furthermore, this assay endpoint can be referred to as a primary readout, because the performed assay has only produced 1 assay endpoint. To generalize the intended target to other relatable targets, this assay endpoint is annotated to the gpcr intended target family, where the subfamily is rhodopsin-like receptor. […]
# [9] = target: rat Serotonin, 5-Hydroxytryptamine Receptor 1 (5HT1), Non-Selective Binding, Htr1a (gene 24473) (UniProt P19327); experiment: NVS_GPCR_r5HT1_NonSelective: NovaScreen (NVS) G Protein-Coupled Receptor Assay for rat Serotonin, 5-Hydroxytryptamine Receptor 1 (5HT1), Non-Selective Binding (AID 2283286)
# Sequence of rat Serotonin, 5-Hydroxytryptamine Receptor 1 (5HT1), Non-Selective Binding, Htr1a (gene 24473) (P19327 whole entry, looked up): as the sequence (P19327 whole entry, looked up) above
# Summary of the method: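 Binding of a radioligand to rat cortex membranes is read by filtration and scintillation counting after 1 h. Compounds were screened at 25 uM in duplicate. Actives were then titrated to a top of 50 uM. DMSO is the baseline.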
# [10] = target: human Vasopressin 1A Receptor (V1A), AVPR1A (gene 552) (UniProt P37288); experiment: NVS_GPCR_hV1A: NovaScreen (NVS) G Protein-Coupled Receptor Assay for human Vasopressin 1A Receptor (V1A) (AID 2283284)
# Sequence of human Vasopressin 1A Receptor (V1A), AVPR1A (gene 552) (P37288 whole entry, looked up): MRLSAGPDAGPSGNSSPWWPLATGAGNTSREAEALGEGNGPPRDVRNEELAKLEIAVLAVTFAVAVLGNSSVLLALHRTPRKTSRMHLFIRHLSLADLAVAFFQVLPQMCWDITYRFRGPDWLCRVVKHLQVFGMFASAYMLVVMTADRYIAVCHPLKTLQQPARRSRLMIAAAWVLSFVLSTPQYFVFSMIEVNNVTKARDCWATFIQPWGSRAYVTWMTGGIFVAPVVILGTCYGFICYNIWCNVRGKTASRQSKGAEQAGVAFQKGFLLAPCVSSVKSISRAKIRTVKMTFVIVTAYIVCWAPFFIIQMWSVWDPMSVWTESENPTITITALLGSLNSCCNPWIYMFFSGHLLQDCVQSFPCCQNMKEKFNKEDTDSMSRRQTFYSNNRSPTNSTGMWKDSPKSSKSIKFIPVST
# Summary of the method: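 Single-concentration duplicate screen at 25 uM, with concentration-response follow-up (top 50 uM) for actives. The assay measured displacement of a radioligand from human platelet-derived receptor after 1.5 h, detected by filtration and scintillation counting.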
structure (smiles),measurement,setting,value
CNS(=O)(=O)c1cc(C(=O)N2CCC(CCN3C4CCC3CC(n3c(C)nc5ccccc53)C4)(c3cccc(F)c3)CC2)c(Cl)cc1F (configuration not stated),AC50,[1],1.33 µM (active)
same,AC50,[2],1.92 µM (active)
same,outcome,[3],inactive
same,outcome,[4],inactive
same,outcome,[5],inactive
same,AC50,[6],14.9 µM (active)
CCOc1cccc(-n2cc(C(=O)N3CCN(c4cc(C(=O)O)c5ccccc5c4)CC3)nc2-c2ccc(C)cc2)c1,AC50,[7],0.00589 µM (active)
O=C(O)CC(O)C(=O)O (configuration not stated),outcome,[5],inactive
Oc1ccc2c(c1)-c1ccccc1C2,AC50,[4],6.87 µM (active)
CC[C@H]1OC(=O)[C@H](C)[C@@H](O[C@H]2C[C@@](C)(OC)[C@@H](O)[C@H](C)O2)[C@H](C)[C@@H](O[C@@H]2O[C@H](C)C[C@H](N(C)C)[C@H]2O)[C@](C)(O)C[C@@H](C)C(=O)[C@H](C)[C@@H](O)[C@]1(C)O,outcome,[2],inactive
COCCOc1cc2cc(C(=O)NC3CCN(C(C)C)CC3)n(CC(=O)Nc3ccc(Cl)cn3)c2cn1,outcome,[8],inactive
same,AC50,[6],14.7 µM (active)
O=c1[nH]c2ccc(S(=O)CCN3CCC(Cc4ccc(F)cc4)CC3)cc2o1 (configuration not stated),outcome,[9],inactive
same,AC50,[2],1.07 µM (active)
same,AC50,[5],5.88 µM (active)
same,AC50,[6],3.25 µM (active)
CCn1nc(Cc2ccccc2)cc1C1CCN(C[C@H]2C[C@H](N(C)[C@@H](C(=O)O)C(C)C)C[C@@H]2c2cccc(F)c2)CC1,AC50,[4],25 µM (active)
O=P(OC(CCl)CCl)(OC(CCl)CCl)OC(CCl)CCl,outcome,[7],inactive
same,AC50,[1],8.52 µM (active)
CCOC(=O)COc1ccc2c(c1)CC(NCC(O)c1cccc(Cl)c1)CC2 (configuration not stated),outcome,[5],inactive
O=C(OC[C@H]1O[C@@H](OC(=O)c2cc(O)c(O)c(OC(=O)c3cc(O)c(O)c(O)c3)c2)[C@H](OC(=O)c2cc(O)c(O)c(OC(=O)c3cc(O)c(O)c(O)c3)c2)[C@@H](OC(=O)c2cc(O)c(O)c(OC(=O)c3cc(O)c(O)c(O)c3)c2)[C@@H]1OC(=O)c1cc(O)c(O)c(OC(=O)c2cc(O)c(O)c(O)c2)c1)c1cc(O)c(O)c(OC(=O)c2cc(O)c(O)c(O)c2)c1,AC50,[7],12 µM (active)
On1ccccc1=S,AC50,[9],16.2 µM (active)
COc1cccc(-c2ccc(/C=C\CN3CCCCCC3)cc2Cl)c1,AC50,[2],15.2 µM (active)
same,AC50,[4],12.1 µM (active)
same,outcome,[6],inactive
CCN(C(=O)c1cc(C)cc(OC[C@H](C)Nc2ccncc2)c1)C(C)C,AC50,[2],13.4 µM (active)
same,AC50,[4],3.35 µM (active)
same,AC50,[6],7.54 µM (active)
CN(C)c1ccc(N=NS(=O)(=O)O)cc1,AC50,[2],23.8 µM (active)
Cc1ccc(C)c(O)c1,outcome,[2],inactive
CCCCCCc1ccc(O)cc1O,AC50,[4],36.6 µM (active)
COc1ccc(-n2nc(C(F)F)cc2-c2ccc(S(C)=O)cc2)cc1 (configuration not stated),AC50,[1],11.5 µM (active)
CCOC(=O)c1ccc(C2CCC(NC[C@H](O)COc3ccc(O)c(NS(C)(=O)=O)c3)CC2)cc1 (some centres not stated),AC50,[4],2.57 µM (active)
same,AC50,[6],11.5 µM (active)
Cc1[nH]cnc1C[C@H]1CCc2c(C)c3ccccc3n2C1=O,outcome,[9],inactive
same,AC50,[1],0.958 µM (active)
same,AC50,[2],3.15 µM (active)
same,AC50,[4],6.64 µM (active)
same,AC50,[5],4.63 µM (active)
same,AC50,[6],8.9 µM (active)
Cc1ccc(O)cc1,AC50,[10],22.1 µM (active)
CC1(C)C(=O)N(Br)C(=O)N1Br,AC50,[5],17.1 µM (active)
CCCN(C1CCN(C(=O)C2CCNCC2)CC1)[C@@H]1CCc2ccc(OC)cc2C1,AC50,[9],8.67 µM (active)
same,AC50,[2],16.1 µM (active)
same,AC50,[4],8.99 µM (active)
same,AC50,[5],25 µM (active)
CCc1cc(SCc2sc(-c3ccc(C(F)(F)F)cc3)nc2CN2CCN(c3ccc(OC)cc3)CC2)ccc1OCC(=O)O,AC50,[7],7.03 µM (active)
same,outcome,[2],inactive
same,AC50,[3],35.3 µM (active)
COc1ccc(/C=C/S(=O)(=O)NC(=O)c2ccc(C)cc2Cl)cc1,AC50,[7],22.7 µM (active)
Cc1ccc(N)cc1O,outcome,[1],inactive
Nc1ccc(Nc2ccccc2)cc1,AC50,[2],32.3 µM (active)
same,AC50,[4],31.6 µM (active)
CC[C@H]1CC[C@H](NCc2cc3c(cc2OC)[C@H]2C[C@H]2C(=O)N3C)[C@H](c2ccccc2)N1,AC50,[2],17.5 µM (active)
same,AC50,[4],14.2 µM (active)
Cn1c(=O)cc(Oc2ccc(F)cc2F)c2cnc(NCC(C)(C)O)nc21,AC50,[7],11.3 µM (active)
CC1=CC(=O)CC(C)(C)C1,AC50,[10],18.5 µM (active)
